test system: RARa:RXR (NR concentration 270 nM, RXRa partner concentration 90 nM); test: PBM binding z-score (relative to random genomic background probes); higher = stronger binding; sequences stand for … in GC…GCGATTGACAGCGTAGAATGAAGG
Procedure, shortened: (§1)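 Binding z-scores were set against random background probes. The data came from custom Agilent 4×180K protein-binding microarrays carrying double-stranded probes with 34-nt variable regions, incubated 1 h with ligand-free nuclear receptor dimers. Partner-specific antibodies detected binding, and scanned fluorescence was regression-normalized.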

Row | Sequence | PBM binding z-score
1 | TCAGAGAGGTGAAGGTAACTCAGGTACGCAGTCG | 1.49
2 | GGTAGTTGGTCAGTAAAAGGTCACACACCGGTCG | 5.68
3 | GTACCAAGGTGAATAGTTCGTTGATGAGTAGGCG | 0.576
4 | TCTATTAGTTGAATAGGGCAACCGAAACAGCGGA | 0.67
5 | CAAACTAGGTCACAGAGCTCAAAGTCCGTGCGTA | 2.68
6 | ATCTCTTGGTAACAAGTTCAGTGAAAGAGAGGAC | 0.676
7 | TCAGACAGGTCAAGGTAACTCAGGTACGCAGTCG | 3.37
8 | TCGAGTAGGTTAGTCGGGGCGTTCAGCCAACATA | -0.294
9 | TCTGCTAGGTCAGTTGGTCAGCTCACGAGCTGCC | 0.601
10 | AGAACGAGGGCACGCTGAGTTGATTGCAGAGTAG | 0.717
11 | AGAACGAGGGCACGCTGAGTAGATAGCAGAGTAG | 0.712
12 | ATATGTAGGTTACATCCGGGTCATTCCGGCTATG | 3.56
13 | AGAACGCGGGCACGCTGAGTTGATAGCAGAGTAG | -0.215
14 | TCTTGTAGATCAATAGAGGCTAAGAAAGTGCGCT | 0.468
15 | CCTAGCAGGCCAATCTGGGTCACTGAAGGCTTGA | 1.67
16 | CCTTACGGGTCACGAGGTTACAGCACGACGAGCG | 6.67
17 | TCTTGTAGATCAGCAGGTGAAGAAAGCTGGCCAA | 0.0618
18 | ACTATTAGCTGACTTAGGGCAACCGATACGACGC | 0.142
19 | AGAACGAGGGCAATGAGTTGATCGCACGGGTGGC | 0.134
20 | TTACCAAGGTGAAGGTCGTCGATCCCTCTGTAGA | 1.64

Row | Sequence | PBM binding z-score
21 | CTCGAAAGGTCGGTTGAGGTGAATATACGGATAA | 2.94
22 | CGTCCAAGGTCAAGGCTAGGTCAGTGAAAGCATT | 6.19
23 | ACTAGCAGGCAAAGGGTCACTCAAGATTAGTCCG | 4.35
24 | TCTTGTAGAACAAAGGTTAAGAAAGCCGAAGCCT | 2.33
25 | TAACCTAGGTCATGGGCCAGTATACCACGCGAAC | 3.44
26 | CTACCAAGGTGAACAAGGTCGTTGCTTACTATTC | 2.64
27 | TGTGCTAGGTCAGTTGGTCAGCTAACGAGCTGCC | 0.36
28 | TCTGGTTGGTCACGGAGGTCACACACGACGGGTA | 4.93
29 | AGTCAAAGTTCATCTAGGTGACGTAAGATATGCT | 3.75
30 | GCTCTTAGTTGAAAGGGCAACCGAATGATTCTCG | 1.47
31 | CGTCCAAGGTCAGGGTCAGTGAAAGAGACTCGAA | 4.22
32 | TCATATAGCTAAAGGTGAAAGTCGAACGATATGA | 1.51
33 | AGAATGAGGTTACCAAAGATCAGGTAAACGCTTG | 2.29
34 | GCTGCTAGGTCAACTGATGGTTAGCTAAAGCTCG | 2.73
35 | TCGAGTAGGTTACTCGGGGCATTCAGCCAACATA | 0.651
36 | AGAAGGAGGGCACGCTGAGTTGATAGCAGAGTAG | 0.766
37 | GCATATAGGTAATACATGGTGAAAGTCCGATTGT | 0.174
38 | GCTATTAGTTGAAAAGGCAACCGAATGATTCTCG | 0.226
39 | CAAACTAGGTCAAGGTCAACGTCGGTTTGTGCCA | 5.42
40 | GCTTGTAAATCAAGGTTAAGAAAGACTAAGCTAA | 1.05

test system: RARa homodimer (NR concentration 270 nM); test: as above
Procedure, shortened: as §1

Row | Sequence | PBM binding z-score
41 | TCAGAGAGGTGAAGGTAACTCAGGTACGCAGTCG | -0.115
42 | GGTAGTTGGTCAGTAAAAGGTCACACACCGGTCG | 3
43 | GTACCAAGGTGAATAGTTCGTTGATGAGTAGGCG | 0.742
44 | TCTATTAGTTGAATAGGGCAACCGAAACAGCGGA | 0.29
45 | CAAACTAGGTCACAGAGCTCAAAGTCCGTGCGTA | 0.446
46 | ATCTCTTGGTAACAAGTTCAGTGAAAGAGAGGAC | 0.0703
47 | TCAGACAGGTCAAGGTAACTCAGGTACGCAGTCG | 0.676
48 | TCGAGTAGGTTAGTCGGGGCGTTCAGCCAACATA | -0.96
49 | TCTGCTAGGTCAGTTGGTCAGCTCACGAGCTGCC | -1.19
50 | AGAACGAGGGCACGCTGAGTTGATTGCAGAGTAG | -0.751
51 | AGAACGAGGGCACGCTGAGTAGATAGCAGAGTAG | -0.354
52 | ATATGTAGGTTACATCCGGGTCATTCCGGCTATG | 0.832
53 | AGAACGCGGGCACGCTGAGTTGATAGCAGAGTAG | -0.302
54 | TCTTGTAGATCAATAGAGGCTAAGAAAGTGCGCT | -0.133
55 | CCTAGCAGGCCAATCTGGGTCACTGAAGGCTTGA | -0.428
56 | CCTTACGGGTCACGAGGTTACAGCACGACGAGCG | 2.1
57 | TCTTGTAGATCAGCAGGTGAAGAAAGCTGGCCAA | -0.865
58 | ACTATTAGCTGACTTAGGGCAACCGATACGACGC | 1.14
59 | AGAACGAGGGCAATGAGTTGATCGCACGGGTGGC | -0.671
60 | TTACCAAGGTGAAGGTCGTCGATCCCTCTGTAGA | -0.604

Row | Sequence | PBM binding z-score
61 | CTCGAAAGGTCGGTTGAGGTGAATATACGGATAA | 0.256
62 | CGTCCAAGGTCAAGGCTAGGTCAGTGAAAGCATT | 1.29
63 | ACTAGCAGGCAAAGGGTCACTCAAGATTAGTCCG | 1.42
64 | TCTTGTAGAACAAAGGTTAAGAAAGCCGAAGCCT | 0.221
65 | TAACCTAGGTCATGGGCCAGTATACCACGCGAAC | 1.11
66 | CTACCAAGGTGAACAAGGTCGTTGCTTACTATTC | -0.135
67 | TGTGCTAGGTCAGTTGGTCAGCTAACGAGCTGCC | -0.296
68 | TCTGGTTGGTCACGGAGGTCACACACGACGGGTA | 2
69 | AGTCAAAGTTCATCTAGGTGACGTAAGATATGCT | 1.44
70 | GCTCTTAGTTGAAAGGGCAACCGAATGATTCTCG | -0.318
71 | CGTCCAAGGTCAGGGTCAGTGAAAGAGACTCGAA | 1.34
72 | TCATATAGCTAAAGGTGAAAGTCGAACGATATGA | 0.712
73 | AGAATGAGGTTACCAAAGATCAGGTAAACGCTTG | 0.183
74 | GCTGCTAGGTCAACTGATGGTTAGCTAAAGCTCG | -0.0413
75 | TCGAGTAGGTTACTCGGGGCATTCAGCCAACATA | -1.03
76 | AGAAGGAGGGCACGCTGAGTTGATAGCAGAGTAG | -0.141
77 | GCATATAGGTAATACATGGTGAAAGTCCGATTGT | 0.397
78 | GCTATTAGTTGAAAAGGCAACCGAATGATTCTCG | 0.557
79 | CAAACTAGGTCAAGGTCAACGTCGGTTTGTGCCA | 2.12
80 | GCTTGTAAATCAAGGTTAAGAAAGACTAAGCTAA | -0.0975

— the supplement of paper PMC6555819
